A short description of experiment [1]: qHTS to identify inhibitors of the type 1 interferon - major histocompatibility complex class I in skeletal muscle: primary screen against the NCATS Pharmaceutical Collection (AID 1347407). The method, boiled down: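 Luminescence from HiBiT-tagged endogenous HLA-B*08:01 served as the read-out of IFN-beta-induced MHC class I in CRISPR-engineered C25cl48 myoblasts. Cells received 4 ng/ml IFN-beta plus compound (high final 46 uM, […]) for 24 h.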
On the technique in general: Quantitative high-throughput screening tests each substance at several concentrations.

The target of experiment [2] is Protein phosphatase 1D (Homo sapiens) (UniProt O15297). The experiment can be described thus: RapidFire Mass Spectrometry qHTS Assay for Modulators of WT P53-Induced Phosphatase 1 (WIP1) (AID 1347424).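 Further: amount of dephosphorylated VEPPL-S-QETFS peptide product formed by WIP1; series mostly up to about 63 µM.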 The method, boiled down:
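Mass-spectrometric measurement of dephosphorylated peptide after a 5 min room-temperature reaction of 10 nM WIP1 with 2 uM phosphopeptide, following 1 h compound preincubation in 30 mM MgCl2 buffer.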

The target is the same in experiment [3]. Description: Rhodamine-PBP qHTS Assay for Modulators of WT P53-Induced Phosphatase 1 (WIP1) (AID 1347425). The method, boiled down: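 WIP1 (5 nM final) was preincubated with compound for 1 hour at room temperature. It then dephosphorylated 10 uM VEPPL-pS-QETFS peptide in Tris-HCl pH 7.5 with 30 mM MgCl2. Released Pi was detected by 10 uM Rh-PBP fluorescence (ex 525/em 598 nm) read at 1-min intervals for 11 min, as delta f1 - f0.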

Experiment [4] in a line: qHTS to identify inhibitors of the type 1 interferon - major histocompatibility complex class I in skeletal muscle: primary screen against the NCATS LOPAC collection (AID 1347405).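 Further: human myoblasts with HiBiT tag on endogenous HLA-B stimulated by IFN-beta; lytic HiBiT luminescence reporting HLA-B protein level.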 In outline: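 HLA-B HiBiT myoblasts, IFN-b 4 ng/ml, dexamethasone-free medium; compounds 7-pt 1:4.3 titration, top 46 uM final; 24 h at 37 C; Nano-Glo HiBiT lytic reagent, 10 min RT, luminescence.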

Experiment [5] in a line: qHTS for inhibitors of adenylyl cyclases using a fission yeast platform: a pilot screen against the NCATS LOPAC library (AID 1347410). The method, boiled down: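 Fission yeast qHTS: CHP2027 cells (AC9-GNAS-PDE4D2, fbp1-GFP), 5x10^6 cells/mL working density, EMM + His/Lys/Ura; LOPAC at up to 57 µM final; 18 h dark, 30C; GFP by laser cytometry. DPI positive control, DMSO vehicle.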

Experiment [6] in a line: Validation qHTS assay for inhibitors of Activation Induced Cytidine Deaminase (AID): UDG Counterscreen signal (AID 1347427). In outline: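 Fluorescence at 560 nm excitation, 665 nm emission reports UDG signal after 250 mM NaOH (2x) addition and 30 min. Enzymes (AID 1 uM, UDG 2 U/mL, at 4/3x) preincubated 10 min with compound, then 4 h with 4x 250 nM DJC20/DJC23 substrate at room temperature.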

Experiment [7] has as its target Single-stranded DNA cytosine deaminase (Homo sapiens) (UniProt Q9GZX7). The experiment can be described thus: Validation qHTS assay for inhibitors of Activation Induced Cytidine Deaminase (AID): AID signal (AID 1347429). In outline: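 AID+UDG coupled FRET deamination; cpds up to 114 uM final; DJC20/DJC23 substrate, 4 hr RT; NaOH stop, 30 min RT; read Ex 540/Em 590.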

Experiment [8] is described as follows: Primary qHTS for inhibitors of La Crosse Virus (LACV) - induced cell death in SH-SY5Y cells (AID 1508616).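 Further: top concentration of the series differs between compounds; higher means more rescue of cells from virus-induced death.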 In outline:
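Cytopathicity rescue screen: compounds pinned onto SH-SY5Y cells, which are then infected with LACV (MOI 0.01) and held 6 days at 37C. Percent activity is scaled between infected DMSO control and uninfected DMSO control.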

The nature of experiment [9]: qHTS to identify inhibitors of the type 1 interferon - major histocompatibility complex class I in skeletal muscle: primary screen against the NCATS Mechanism Interrogation Plate v5.0 (MIPE) Libary (AID 1347411). Further: nearly all actives have a fitted effect of over 65% in size. In outline: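 HLA-B HiBit myoblasts, dexamethasone-free medium + 4 ng/ml IFN-b, 24 h compound, 11-pt 1:3 from 46 uM final. Readout: Nano-Glo HiBiT lytic luminescence after 10 min lysis, RT.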

Experiment [10] can be described thus: Cytotoxicity qHTS for assessment of Hepg2 cells membrane integrity screened against the NCATS CANVASS Library (AID 1347387). The method, boiled down: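 LDH release read by fluorescence (560 nm ex/590 nm em) after CytoTox-ONE addition and 10 min RT; signal tracks lysed cells. HepG2, 2000 cells/well, plated overnight; compound 5 hr, 37C, 5% CO2, final 0.59 nM - 46 uM, 11 points.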

Experiment [11] can be described thus: qHTS for Activators of p53 Stress Response Pathway screened against the NCATS CANVASS Library (AID 1347388). In outline: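 p53RE-bla HCT-116 cells (4000/well) were plated 5 h at 37C, exposed to compounds for 16 h at 37C over an 11-point concentration series, then loaded with CCF4 for 2 h at room temperature; 460/530 nm emission ratio read.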
The nature of experiment [12]: qHTS assay for small molecule disruptors of mitochondrial membrane potential screened against the NCATS CANVASS Library (AID 1347389). Further: series mostly up to about 46 µM; nearly all actives have a fitted effect of over 60% in size. The method, boiled down:
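Red/green fluorescence ratio read-out: J-aggregates ex 540/em 590 nm, monomers ex 490/em 535 nm. HepG2, 1 hr compound treatment, then 30 min Mito-MPS dye at 37C. 11-pt qHTS concentration series.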

The nature of experiment [13]: Secretion counterscreen for inhibitors of the SERCaMP assay screened against the NCATS CANVASS Library (AID 1347390).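 Further: light from luciferase secreted into medium read as a measure of general secretion; series mostly up to about 77 µM.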 The method, boiled down: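 SH-SY5Y-GLuc STOP cells; 4 h attach; cpds 0.001 - 77 uM (qHTS, 11 pts), 20 h 37C/5% CO2; coelenterazine in glow buffer; luminescence, 5 s exposure.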
The nature of experiment [14]: qHTS for activators of Nrf2/ARE signaling pathway screened against the NCATS CANVASS Library (AID 1347391). Further: nearly all actives have a fitted effect of over 60% in size. The method, boiled down: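 HepG2 ARE-bla; cpd 11-pt qHTS, 16 h 37C/5% CO2; CCF4 substrate 2 h RT; read ex 405 / em 460 + 530 nm. Viability by CellTiter-Glo luminescence, 30 min RT.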
A short description of experiment [15]: qHTS for activators of dead-cell proteases activity screened against the NCATS CANVASS Library (AID 1347392).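 Further: luminescence from protease leaking out of membrane-damaged cells cleaving impermeant substrate; rising signal means more cytotoxicity.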 The method, boiled down:
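Cytotoxicity in HepG2 cells was assessed by released protease cleaving AAF-aminoluciferin, with luminescence as signal. Exposure lasted 5 h at 37C across an 11-point series.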

Experiment [16] can be described thus: Vero-766 cells viability qHTS against the NCATS CANVASS Library: Counterscreen for Zika virus inhibition assay (AID 1347394). Further: series mostly up to about 46 µM; nearly all actives have a fitted effect of over 60% in size. In outline: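 Vero 766, no virus; 1000 cells/well; o/n attach; cpd 11-pt; 72 h, 37C, 5% CO2; CTG luminescence; cell-free media wells = 100% inhibition.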
Experiment [17] can be described thus: qHTS for inhibitors of Wild type Zika virus screened against the NCATS CANVASS Library (AID 1347396).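 Further: ATP luminescence of surviving cells so rescue from viral cell killing; series mostly up to about 46 µM.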 In outline: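 Vero 766 (African green monkey) cells, 1000 per well, attached overnight, then compounds were added in an 11-point series before wild-type Zika virus infection. After 72 h at 37C, cell viability was read as CellTiter Glo luminescence.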
Experiment [18] can be described thus: Viability qHTS for inhibitors of the SERCaMP assay screened against the NCATS CANVASS Library (AID 1347400). Further: series mostly up to about 92 µM; nearly all actives have a fitted effect of over 70% in size. In outline:
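CellTiter-Glo luminescence readout after 48 h compound exposure (11-pnt qHTS series) of SH-SY5Y-GLuc SERCaMP MJH297 cells seeded at 1000 cells/well; bortezomib positive control.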

The nature of experiment [19]: Redox Reaction Profiling qHTS: Assay Interference Panel against the NCATS CANVASS Library (AID 1347401). Further: potency means the concentration at half of the fitted maximal effect. The method, boiled down: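 Quantitative HTS over an 11-point series was run in HEPES pH 7.3 with 50 mM NaCl, 200 uM DTT and 5 uM resazurin. Initial and 15-min resorufin fluorescence readings were taken.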

Results filed as inconclusive are left out. Activity calls are given as the source filed them. The call rests on the fitted dose curve; in most records, active means well fitted curve in the direction sought with a large enough effect; inconclusive means small, poorly fitted or top-dose-only effect, or another doubt; inactive means no such curve, though single readings can be large; an effect the other way counts as inactive or inconclusive.

Sequence of Single-stranded DNA cytosine deaminase (Homo sapiens) (Q9GZX7 whole entry, looked up): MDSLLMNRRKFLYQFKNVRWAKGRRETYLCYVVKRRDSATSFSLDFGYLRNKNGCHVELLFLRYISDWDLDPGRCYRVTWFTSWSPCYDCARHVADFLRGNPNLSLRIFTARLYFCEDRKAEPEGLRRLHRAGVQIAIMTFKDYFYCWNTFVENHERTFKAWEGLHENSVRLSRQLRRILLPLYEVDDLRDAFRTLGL
Sequence of Protein phosphatase 1D (Homo sapiens) (O15297 whole entry, looked up): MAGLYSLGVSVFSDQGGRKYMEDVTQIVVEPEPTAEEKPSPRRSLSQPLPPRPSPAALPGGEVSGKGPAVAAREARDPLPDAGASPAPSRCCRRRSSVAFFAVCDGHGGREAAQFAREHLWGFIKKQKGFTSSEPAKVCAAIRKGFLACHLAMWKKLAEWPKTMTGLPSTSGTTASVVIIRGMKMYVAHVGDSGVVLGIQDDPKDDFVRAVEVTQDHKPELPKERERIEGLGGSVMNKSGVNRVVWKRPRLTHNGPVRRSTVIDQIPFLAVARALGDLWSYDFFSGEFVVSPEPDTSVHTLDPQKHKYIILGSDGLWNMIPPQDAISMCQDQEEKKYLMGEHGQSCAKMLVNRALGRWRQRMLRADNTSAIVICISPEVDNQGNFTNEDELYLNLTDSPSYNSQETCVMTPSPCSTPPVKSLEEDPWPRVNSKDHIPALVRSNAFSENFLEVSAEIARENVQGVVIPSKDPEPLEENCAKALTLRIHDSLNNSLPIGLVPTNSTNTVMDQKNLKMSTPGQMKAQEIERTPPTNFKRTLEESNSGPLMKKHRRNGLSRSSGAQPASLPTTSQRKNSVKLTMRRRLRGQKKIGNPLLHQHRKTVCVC

As to `CN1C[C@H]2c3ccccc3Oc3ccc(Cl)cc3[C@@H]2C1`, the Potency entry in [1] is “inactive”. The compound was classed as inactive in experiment [2] and in experiment [3].

With `CN(C)CCC(c1ccccc1)c1ccccn1` (stereo not given), the Potency result in experiment [4], in experiment [1] and in experiment [7] was “inactive” each time. The compound was classed as inactive in [5], in experiment [2], in experiment [3], in [6] and in [8].

Take `C[N+](C)(C)CCCCCC[N+](C)(C)C`: the Potency result in experiment [4], in experiment [1] and in experiment [7] was “inactive” in each case. For the same compound, the outcome in [5], in [2], in [3], in experiment [6] and in [8] was inactive.

On to `O=C1NC(=O)C(c2ccccc2)(c2ccccc2)N1`, for which the Potency result in [4], in experiment [1] and in [7] was “inactive” each time. Further, the compound was called inactive in experiment [5], in experiment [2], in [3], in experiment [6] and in [8].

As for `CC(=O)CCCCn1c(=O)c2c(ncn2C)n(C)c1=O`, the Potency entry in [4], in experiment [1] and in experiment [7] was “inactive” each time. Also, the outcome in experiment [5], in experiment [2], in experiment [3], in experiment [6] and in experiment [8] was inactive.

In the case of `CC1=C(/C=C/C(C)=C/C=C/C(C)=C/C(=O)Nc2ccc(O)cc2)C(C)(C)CCC1`, the Potency result in experiment [1] and in experiment [7] was “inactive” each time. The outcome in experiment [5], in experiment [3], in [6] and in [8] was inactive.

On to `CC(=O)O[C@]1(C(C)=O)CC[C@H]2[C@@H]3C=C(Cl)C4=CC(=O)[C@@H]5C[C@@H]5[C@]4(C)[C@H]3CC[C@@]21C`, for which the Potency result in experiment [4], in [1], in experiment [9] and in [7] was “inactive” throughout. Moreover, the compound was classed as inactive in experiment [5], in experiment [3], in [6] and in experiment [8].

`O=C(O)C(O)Cc1ccc(O)c(O)c1` (stereo not given): the outcome in [10], in [11], in experiment [12], in experiment [13], in experiment [14] and in experiment [15] was inactive. The call in [16], in experiment [17] and in experiment [18] was inactive. In addition, the Potency in experiment [19] is 15.2 µM (active). The Potency entry in experiment [9] was “inactive”.

For the compound `CC[C@]1(O)C[C@@H]2CN(CCc3c([nH]c4ccccc34)[C@@](C(=O)OC)(c3cc4c(cc3OC)N(C)[C@H]3[C@@](O)(C(=O)OC)[C@H](OC(C)=O)[C@]5(CC)C=CCN6CC[C@]43[C@@H]65)C2)C1`, the Potency entry in [1] was “inactive”. Moreover, the compound was classed as inactive in experiment [2], in experiment [3] and in experiment [8].

Take `COc1ccccc1N1CCN(CCCNc2cc(=O)n(C)c(=O)n2C)CC1`: the Potency entry in [4], in experiment [1] and in experiment [7] was “inactive” each time. Further, the call in [5], in experiment [2], in experiment [3], in [6] and in [8] was inactive.

Turning to `O=C(O)CCc1nc(-c2ccccc2)c(-c2ccccc2)o1`, the Potency result in experiment [4], in experiment [1] and in experiment [7] was “inactive” each time. Besides, the call in experiment [5], in [2], in experiment [3], in [6] and in [8] was inactive.

As for `CC(=O)N[C@@H](CS)C(=O)O`, the Potency result in experiment [4], in experiment [1] and in experiment [7] was “inactive” throughout. The compound was called inactive in [5], in experiment [2], in experiment [3], in experiment [6] and in [8].

Turning to `O=C(Nc1c(Cl)cncc1Cl)c1ccc(OC(F)F)c(OCC2CC2)c1`, the Potency entry in experiment [9] is “inactive”.

For `CC(=O)OC1C(C)OC(Oc2c(-c3ccc(O)cc3)oc3cc(O)cc(O)c3c2=O)C(O)C1OC(C)=O` (stereo not given), the Potency result in experiment [9] was “inactive”.

The values above are taken from PubChem BioAssay (NCATS).
